Records with an inconclusive call do not appear. Some structures have more than one record in an assay (separate samples or runs), and their calls can disagree. Activity calls are given as the source filed them. Rule for the calls, unless noted: active = hit-call score of the fitted dose curve at least 0.9, where 1 is the maximum; inconclusive = response in the unintended direction; inactive = score below 0.9.

Sequence of Nuclear receptor subfamily 4 group A member 2 (Homo sapiens) (P43354 whole entry, looked up): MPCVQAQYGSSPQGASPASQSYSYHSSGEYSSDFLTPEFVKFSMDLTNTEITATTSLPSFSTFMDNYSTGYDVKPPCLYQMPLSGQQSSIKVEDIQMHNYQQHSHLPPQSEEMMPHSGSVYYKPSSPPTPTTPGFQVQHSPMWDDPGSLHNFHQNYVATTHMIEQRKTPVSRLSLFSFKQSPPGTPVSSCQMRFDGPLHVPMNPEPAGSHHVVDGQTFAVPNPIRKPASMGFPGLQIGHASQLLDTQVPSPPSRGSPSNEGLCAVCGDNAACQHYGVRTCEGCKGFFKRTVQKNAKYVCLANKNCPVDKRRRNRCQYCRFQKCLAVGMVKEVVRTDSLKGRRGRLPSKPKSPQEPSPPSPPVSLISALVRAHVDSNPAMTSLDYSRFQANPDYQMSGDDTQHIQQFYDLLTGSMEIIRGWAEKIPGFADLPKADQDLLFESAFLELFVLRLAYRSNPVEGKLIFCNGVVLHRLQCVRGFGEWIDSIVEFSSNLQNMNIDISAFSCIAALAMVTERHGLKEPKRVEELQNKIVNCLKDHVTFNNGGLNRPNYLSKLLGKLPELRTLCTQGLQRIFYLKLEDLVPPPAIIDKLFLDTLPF
Sequence of Transcriptional activator Myb (Homo sapiens) (P10242 whole entry, looked up): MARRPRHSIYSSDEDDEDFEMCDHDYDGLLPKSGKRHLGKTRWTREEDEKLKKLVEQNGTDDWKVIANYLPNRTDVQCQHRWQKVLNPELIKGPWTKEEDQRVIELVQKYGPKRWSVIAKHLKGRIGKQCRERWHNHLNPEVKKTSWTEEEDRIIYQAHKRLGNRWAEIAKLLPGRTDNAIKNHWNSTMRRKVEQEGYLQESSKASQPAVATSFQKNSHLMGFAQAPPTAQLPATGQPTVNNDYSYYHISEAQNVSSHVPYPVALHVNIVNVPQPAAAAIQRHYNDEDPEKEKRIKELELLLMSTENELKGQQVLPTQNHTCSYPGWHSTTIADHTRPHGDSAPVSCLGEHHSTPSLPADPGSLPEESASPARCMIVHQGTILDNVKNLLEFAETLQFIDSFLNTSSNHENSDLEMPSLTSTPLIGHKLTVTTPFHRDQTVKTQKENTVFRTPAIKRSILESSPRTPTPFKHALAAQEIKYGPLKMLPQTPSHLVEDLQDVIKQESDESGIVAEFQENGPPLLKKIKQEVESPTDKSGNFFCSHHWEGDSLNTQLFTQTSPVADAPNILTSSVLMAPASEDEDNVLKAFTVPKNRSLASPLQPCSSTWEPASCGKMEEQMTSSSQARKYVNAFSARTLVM

The target of the first experiment is Nuclear receptor subfamily 4 group A member 2 (Homo sapiens) (UniProt P43354). In words: ATG_NURR1_TRANS: Attagene TRANS-FACTORIAL HepG2 Assay for human Nuclear Receptor Related Protein 1 (NURR1) (AID 2282985). Conditions: HepG2 Attagene TRANS reporter, mRNA readout. In short, it runs like this:
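Cells: HepG2, transiently transfected. Exposure: 24 h. Detection: fluorescence of labelled RT-PCR products separated by capillary electrophoresis; upward fit versus DMSO.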
Turning to `Cc1nn(C)c(Oc2ccccc2)c1C=NOCc1ccc(C(=O)OC(C)(C)C)cc1`, the call was inactive. In the case of `COc1nc(C)nc(NC(=O)NS(=O)(=O)c2ccccc2OCCCl)n1`, the compound was called inactive. One may read the AC50 as the concentration at which the activity in the assay is half-maximal. Consider `CC(C)(c1ccc(O)cc1)c1ccc(O)cc1`, for which the AC50 was 44 µM (active) and the result was inactive. For the compound `CCOC(=O)NCCOc1ccc(Oc2ccccc2)cc1`, the compound was called inactive. As to `COC(=O)c1cccc(C)c1S(=O)(=O)NC(=O)Nc1nc(OCC(F)(F)F)nc(N(C)C)n1`, the call was inactive.

For the compound `N#CSCSc1nc2ccccc2s1`, the half-maximal activity concentration (AC50) is 11.6 µM (active) and the result was inactive. On to `CCCOC(=O)c1ccc(C(=O)OCCC)nc1`, for which the compound was called inactive.

With `CCOC(=O)C(C)Oc1ccc(Oc2nc3ccc(Cl)cc3o2)cc1` (stereo unspecified), the compound was called inactive. As for `CCC(C)OC(=O)N1CCCCC1CCO` (stereo unspecified), the compound was called inactive. As to `C[C@]12C[C@H](O)[C@H]3[C@@H](CCC4=CC(=O)CC[C@@]43C)[C@@H]1CC[C@@H]2C(=O)CO`, the result was inactive. In the case of `O=C(c1ccc(O)cc1O)c1ccc(O)cc1O`, the call was inactive. As for `CCSC(=O)N(CC(C)C)CC(C)C`, the call was inactive.

With `CC(C)CCCCCCc1ccc(O)cc1`, the AC50 is 11.1 µM (active) and the compound was classed as inactive.

For `OB(O)O`, the compound was called inactive. Take `CCOC(=O)c1ccc(O)cc1`: the compound was called inactive. Same read-out and setting: then `CCN(Cc1c(F)cccc1Cl)c1c([N+](=O)[O-])cc(C(F)(F)F)cc1[N+](=O)[O-]`, with “inactive”; and `C[C@]12CC[C@@H]3c4ccc(O)cc4C[C@@H](CCCCCCCCCS(=O)CCCC(F)(F)C(F)(F)F)[C@H]3[C@@H]1CC[C@@H]2O` (stereo partly specified), with “inactive”. Take `CN(C)C(=O)Nc1ccc(Cl)c(Cl)c1`: the compound was called inactive.

For `O=C(c1ccccc1)C1CCCCC1`, the result was inactive. For the compound `CCCCOC(=O)[C@@H](C)Oc1ccc(Oc2ccc(C(F)(F)F)cn2)cc1`, the result was inactive.

Another experiment addresses Transcriptional activator Myb (Homo sapiens) (UniProt P10242). Put plainly: ATG_Myb_CIS: Attagene CIS-FACTORIAL HepG2 Assay for human Myeloblastosis (Myb) Proto-Oncogene Transcription Factor (AID 2282986; active = hit-call score of the fitted dose curve at least 0.9, where 1 is the maximum; inactive = score below 0.9). Conditions: HepG2 Attagene CIS-FACTORIAL Myb reporter transcription; actives raise or lower the signal. An outline of the steps: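 Reporter mRNA is quantified by RT-PCR and capillary electrophoresis 24 h after dosing HepG2 cells transfected with cis-regulated reporter units, which track endogenous transcription factor activity. Gain and loss of signal are fitted versus DMSO baseline.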
As for `CC(C)(c1ccc(O)cc1)c1ccc(O)cc1`, the outcome was inactive.

Turning to `CCOC(=O)NCCOc1ccc(Oc2ccccc2)cc1`, the compound was classed as inactive. Consider `CCN(CC)C(=O)c1cccc(C)c1`, for which the result was inactive. Turning to `CCOC(=O)C(C)Oc1ccc(Oc2nc3ccc(Cl)cc3o2)cc1` (stereo unspecified), the compound was classed as inactive. Same read-out and setting: then `C[C@]12C[C@H](O)[C@H]3[C@@H](CCC4=CC(=O)CC[C@@]43C)[C@@H]1CC[C@@H]2C(=O)CO`, with “inactive”. `CCSC(=O)N(CC(C)C)CC(C)C`: the result was inactive. Turning to `CCOC(=O)c1ccc(O)cc1`, the compound was called inactive. On to `CCN(Cc1c(F)cccc1Cl)c1c([N+](=O)[O-])cc(C(F)(F)F)cc1[N+](=O)[O-]`, for which the compound was called inactive.
